Among the data in PubChem BioAssay are inhibition and RAM network inhibition values, retold here.

The source made the active and inactive calls.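 Rule for the calls, unless noted: active = RAM network inhibition above 8.4% in each of two replicates, 3 SD over the compound average; inconclusive = above 8.4% inhibition in only one replicate; inactive = 8.4% inhibition or less in each replicate.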

In general, inhibition refers to the relative decrease from the control value, in per cent.

A short description of the first assay: RAM pathway blockade in budding yeast – dse1pr::URA3 reporter, 5-FOA selection, pilot screen (AID 869;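 active = inhibition over a set limit, the all-compound mean plus 3 SD, in both replicate runs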;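 note: 0% = DMSO wells with no growth and 100% = 10 µM 1-NA-PP1 with full growth; RAM network block rescues cells from 5-FOA so hits raise OD615 growth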). The following applies: S. cerevisiae dse1pr::URA3 5-FOA growth, OD615, 2 d; at 10 µM; stronger effect = higher value; strain carries analog-sensitive mutant Cbk1 kinase.
Consider `O=C(CN1CCOCC1)Nc1cc(Cl)ccc1Cl`, for which the inhibition is 2.6% (inactive).
On the same count and under the same terms, the same measure for `COc1ccc(S(=O)(=O)Cc2ccc(C(=O)NC(C)C)o2)cc1`: -0.2% (inactive); for `CCCCCn1c(CN2CC(C)OC(C)C2)nc2c1c(=O)n(C)c(=O)n2C` (stereo not given): 1.86% (inactive); for `COC(=O)C1CCN(C(=O)c2ccccc2NC(C)=O)CC1`: -0.23% (inactive).
For the compound `CCN1CCN(c2cc(C)c3cc(NC(=O)Cc4ccc(OC)c(OC)c4)ccc3n2)CC1`, the inhibition is 3.25% (inactive).
On the same count and under the same terms, in the case of `CNC(=O)c1cc2cc(OC)ccc2n1CCN(C)C` it was 2.31% (inactive).
For the compound `COc1ccc(NC(=O)CSc2nnc(-c3ccccn3)n2N)cc1`, the inhibition was 0.535% (inactive).
For the compound `COc1cc(C)c(N(C(C)=O)c2ccccc2)c(C)c1`, the inhibition is 1.97% (inactive).
On the same count and under the same terms, in the case of `CCc1ccc(N2CCN(C(=O)c3ccc(OC)c(OC)c3)CC2)cc1` it was 0.975% (inactive); in that of `O=C(C1CCC(CNc2c(N3CCOCC3)c(=O)c2=O)CC1)N1CCN(c2ccccc2)CC1` (stereo not given), 2.86% (inactive).
On the same count and under the same terms, the same measure for `CC1(C)C(=O)OC(C(=O)c2ccccc2)C(C)(C)C1=O` (stereo not given): 0.83% (inactive).
Same read-out and setting: the same measure for `c1ccc(Sc2nc(N3CCCCC3)nc(N3CCCCC3)n2)nc1`: 0.735% (inactive); for `COC(=O)c1nc2n(n1)C(c1cccc(Cl)c1)C1=C(CC(C)(C)CC1=O)N2` (stereo not given): 0.75% (inactive).
In the case of `CCN(CC)C(=O)Cn1c(=O)n(-c2ccccc2)c(=O)n1CC(=O)N(CC)CC`, the inhibition was 1.29% (inactive).
On the same count and under the same terms, in the case of `CN(C)c1ccc(C2N(c3ccc(Cl)cc3)C(=O)C3CCCN32)cc1` (stereo not given) it was 2.37% (inactive); in that of `O=C(CN1C(=O)c2ccccc2C1=O)Nc1cccc2cccnc12`, 0.36% (inactive).
In the case of `O=C(Cn1ncc2ccccc21)N1CCc2ccccc21`, the inhibition is 1.26% (inactive).
Still for that read-out and setting: the same measure for `O=C(C1CCCN(S(=O)(=O)c2ccccc2)C1)N1CCCCCC1` (stereo not given): 1.79% (inactive); for `Cc1cccc(NC(=O)c2ccc(S(=O)(=O)N3CCCCC3)cc2)n1`: -0.09% (inactive); for `CC(=O)NC(CCS(C)(=O)=O)C(=O)Nc1cccc(Cl)c1Cl` (stereo not given): 2.29% (inactive).
Same read-out and setting: the same measure for `Cc1cc(C)c(S(=O)(=O)Nc2nnc(C)s2)c(C)c1`: 0.87% (inactive); for `CCC(=O)Nc1nc2ccccc2n1CCN1CCOCC1`: -0.285% (inactive).
Same read-out and setting: in the case of `CNC(=O)c1nnc(Cc2ccc(F)cc2)o1` it was 0.195% (inactive).
For the compound `CCSc1nc2c([nH]c3ccccc32)c(=O)n1C`, the inhibition was 3.67% (inactive).
The same measure, in the same setting: in the case of `CCOc1ccccc1NC(=O)CCS(=O)(=O)c1cccc2nonc12` it was 1.34% (inactive); in that of `O=C1C2CC=C(Cl)CC2C(=O)N1CC1Cc2ccccc2CO1` (stereo not given), 2.77% (inactive); in that of `COc1ccc(OC)c2c1CC(C)(C)NC2=O`, 1.83% (inactive).
As to `CCOc1ccc(N(CC(=O)NCc2ccccc2)S(=O)(=O)c2c(C)noc2C)cc1`, the inhibition is 4.04% (inactive).
The same measure, in the same setting: the same measure for `COC(=O)C1=C(C)N(C)C(C)=C(C(=O)OC)C1c1cccc(Br)c1`: 0.57% (inactive); for `Cc1ccc(C2CC(c3ccc(Cl)cc3)n3nc(N)nc3N2)cc1` (stereo not given): 1.9% (inactive); for `COc1ccc(CNC(=O)CS(=O)Cc2nc(-c3ccccc3C)oc2C)cc1` (stereo not given): 0.275% (inactive).
Still for that read-out and setting: the same measure for `O=C1CCCC/C1=C\Nc1ccc(Cl)cn1`: 2.25% (inactive); for `C=CCN1C(=Nc2ccccc2)SC/C1=C\C(=O)OC`: 0.81% (inactive); for `O=C(CC12CC3CC(CC(C3)C1)C2)NCO`: 1.92% (inactive).
In the case of `COc1ccc(C2C(C(N)=O)=C(C)Nc3nc(-c4ccccc4Cl)nn32)c(OC)c1` (stereo not given), the inhibition is 1.21% (inactive).
Same read-out and setting: in the case of `Nc1c(Br)cc(Br)c(N2CCCC2=O)c1Br` it was 1.68% (inactive).
Same read-out and setting: in the case of `Cc1ccccc1NC(=O)CSc1[nH]c(=O)cc(C)c1C#N` it was 2.41% (inactive); in that of `O=C(Cn1nc(C(=O)O)c2ccccc2c1=O)NCC1CCCO1` (stereo not given), 1.71% (inactive); in that of `Cc1cc(C(=O)NCc2ccco2)cs1`, 2.28% (inactive).
On the same count and under the same terms, in the case of `Cc1cc(Nc2cccc(Cl)c2C)n2ncnc2n1` it was 2.26% (inactive).

The nature of the next assay: RAM signaling pathway blockade in yeast – S. cerevisiae, Pdr1DBD-CYC8 efflux-inhibited sensitized strain, primary screen (AID 1298).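 Note: 0% = DMSO untreated cells without growth and 100% = 10 µM 1-NA-PP1 full growth; higher means more yeast growth rescued from 5-FOA killing.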 The following applies: S. cerevisiae cbk1-as DSE1-URA3 strain, 5-FOA growth OD615, 2 d; at 50 µM; stronger effect = higher value.
In the case of `O=C(CN1CCOCC1)Nc1cc(Cl)ccc1Cl`, the RAM network inhibition is 1.66% (inactive).
On the same count and under the same terms, the same measure for `COc1ccc(S(=O)(=O)Cc2ccc(C(=O)NC(C)C)o2)cc1`: 1.2% (inactive); for `CCCCCn1c(CN2CC(C)OC(C)C2)nc2c1c(=O)n(C)c(=O)n2C` (stereo not given): 1.97% (inactive); for `COC(=O)C1CCN(C(=O)c2ccccc2NC(C)=O)CC1`: 2.21% (inactive).
Same read-out and setting: in the case of `CCN1CCN(c2cc(C)c3cc(NC(=O)Cc4ccc(OC)c(OC)c4)ccc3n2)CC1` it was -0.95% (inactive); in that of `CNC(=O)c1cc2cc(OC)ccc2n1CCN(C)C`, 6.18% (inactive).
Same read-out and setting: in the case of `COc1ccc(NC(=O)CSc2nnc(-c3ccccn3)n2N)cc1` it was 4.82% (inactive).
Turning to `COc1cc(C)c(N(C(C)=O)c2ccccc2)c(C)c1`, the RAM network inhibition is 5.22% (inactive).
On the same count and under the same terms, the same measure for `CCc1ccc(N2CCN(C(=O)c3ccc(OC)c(OC)c3)CC2)cc1`: 2.51% (inactive); for `O=C(C1CCC(CNc2c(N3CCOCC3)c(=O)c2=O)CC1)N1CCN(c2ccccc2)CC1` (stereo not given): 1.31% (inactive); for `CC1(C)C(=O)OC(C(=O)c2ccccc2)C(C)(C)C1=O` (stereo not given): 2.22% (inactive).
The same measure, in the same setting: the same measure for `c1ccc(Sc2nc(N3CCCCC3)nc(N3CCCCC3)n2)nc1`: 4.97% (inactive); for `COC(=O)c1nc2n(n1)C(c1cccc(Cl)c1)C1=C(CC(C)(C)CC1=O)N2` (stereo not given): -0.77% (inactive).
On the same count and under the same terms, the same measure for `CCN(CC)C(=O)Cn1c(=O)n(-c2ccccc2)c(=O)n1CC(=O)N(CC)CC`: 1.08% (inactive).
As for `CN(C)c1ccc(C2N(c3ccc(Cl)cc3)C(=O)C3CCCN32)cc1` (stereo not given), the RAM network inhibition was 1.57% (inactive).
On to `O=C(CN1C(=O)c2ccccc2C1=O)Nc1cccc2cccnc12`, for which the RAM network inhibition was 5.82% (inactive).
Still for that read-out and setting: in the case of `O=C(Cn1ncc2ccccc21)N1CCc2ccccc21` it was 3.51% (inactive); in that of `O=C(C1CCCN(S(=O)(=O)c2ccccc2)C1)N1CCCCCC1` (stereo not given), 4.15% (inactive); in that of `Cc1cccc(NC(=O)c2ccc(S(=O)(=O)N3CCCCC3)cc2)n1`, 0.16% (inactive).
Still for that read-out and setting: in the case of `CC(=O)NC(CCS(C)(=O)=O)C(=O)Nc1cccc(Cl)c1Cl` (stereo not given) it was -0.83% (inactive); in that of `Cc1cc(C)c(S(=O)(=O)Nc2nnc(C)s2)c(C)c1`, 8.49% (inactive); in that of `CCC(=O)Nc1nc2ccccc2n1CCN1CCOCC1`, 5.41% (inactive).
In the case of `CNC(=O)c1nnc(Cc2ccc(F)cc2)o1`, the RAM network inhibition was 2.48% (inactive).
Still for that read-out and setting: in the case of `CCSc1nc2c([nH]c3ccccc32)c(=O)n1C` it was 0.53% (inactive); in that of `CCOc1ccccc1NC(=O)CCS(=O)(=O)c1cccc2nonc12`, 5.48% (inactive); in that of `O=C1C2CC=C(Cl)CC2C(=O)N1CC1Cc2ccccc2CO1` (stereo not given), -2.81% (inactive).
`COc1ccc(OC)c2c1CC(C)(C)NC2=O`: the RAM network inhibition was 3.75% (inactive).
On the same count and under the same terms, in the case of `CCOc1ccc(N(CC(=O)NCc2ccccc2)S(=O)(=O)c2c(C)noc2C)cc1` it was 3.95% (inactive); in that of `COC(=O)C1=C(C)N(C)C(C)=C(C(=O)OC)C1c1cccc(Br)c1`, 9.03% (inactive).
Still for that read-out and setting: the same measure for `Cc1ccc(C2CC(c3ccc(Cl)cc3)n3nc(N)nc3N2)cc1` (stereo not given): 8.2% (inactive).
Same read-out and setting: the same measure for `COc1ccc(CNC(=O)CS(=O)Cc2nc(-c3ccccc3C)oc2C)cc1` (stereo not given): 1.98% (inactive); for `O=C1CCCC/C1=C\Nc1ccc(Cl)cn1`: -1.13% (inactive); for `C=CCN1C(=Nc2ccccc2)SC/C1=C\C(=O)OC`: 6.77% (inactive).
For `O=C(CC12CC3CC(CC(C3)C1)C2)NCO`, the RAM network inhibition was -1.39% (inactive).
On the same count and under the same terms, in the case of `COc1ccc(C2C(C(N)=O)=C(C)Nc3nc(-c4ccccc4Cl)nn32)c(OC)c1` (stereo not given) it was -1.06% (inactive).
Same read-out and setting: in the case of `Nc1c(Br)cc(Br)c(N2CCCC2=O)c1Br` it was 0.63% (inactive); in that of `Cc1ccccc1NC(=O)CSc1[nH]c(=O)cc(C)c1C#N`, 1.7% (inactive).
Same read-out and setting: in the case of `O=C(Cn1nc(C(=O)O)c2ccccc2c1=O)NCC1CCCO1` (stereo not given) it was 6.89% (inactive); in that of `Cc1cc(C(=O)NCc2ccco2)cs1`, -0.32% (inactive).
`Cc1cc(Nc2cccc(Cl)c2C)n2ncnc2n1`: the RAM network inhibition was 2.35% (inactive).
